Assay results reported in PubChem BioAssay AID1159580 (chemical genetic matrix, 2015).
Among all 5,500 compounds or so, about 2,000 (36%) were called active. About 18% were inconclusive and are not listed. Rule as the data show it: active = normalized growth mostly below about 0.91 (no sharp cut-off); inconclusive = no clear call, values can overlap the other calls; inactive = mostly above about 0.92. The list shows a part of the results.

Assay: chemical genetic growth profiling, strain panel (AID 1159580);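 also: tested at 20 µM; growth read once vehicle control cultures reached saturation at 30 °C; 1 = growth at the plate median or of vehicle wells; lower values mean less growth of the strain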
Conditions: growth OD

Measured: normalized growth

Cn1c(=O)c2c(ncn2CCO)n(C)c1=O
inactive: S. cerevisiae deletion strains, locus YJR075W, strain HOC1, active compounds read low 1 | S. cerevisiae deletion strains, locus YKL009W, strain mrt4, active compounds read low 0.99 | S. cerevisiae deletion strains, locus YKL068W, active compounds read low 0.991 | S. cerevisiae deletion strains, locus YKL085W, strain MDH1 (second series), active compounds read low 0.993 | S. cerevisiae deletion strains, locus YKL085W, strain MDH1, active compounds read low 0.993 | S. cerevisiae deletion strains, locus YKL160W, strain elf1, active compounds read low 1.02 | S. cerevisiae deletion strains, locus YKL190W, strain CNB1, active compounds read low 1 | S. cerevisiae deletion strains, locus YKR001C, strain vps1, active compounds read low 0.997 | S. cerevisiae deletion strains, locus YKR026C, strain gcn3, active compounds read low 1.02 | S. cerevisiae deletion strains, locus YKR091W, strain srl3, active compounds read low 1.02 | S. cerevisiae deletion strains, locus YLL001W, strain dnm1, active compounds read low 0.993 | S. cerevisiae deletion strains, locus YLL026W, active compounds read low 1.02 | S. cerevisiae deletion strains, locus YLL041C, strain sdh2, active compounds read low 1.02 | S. cerevisiae deletion strains, locus YLR027C, strain aat2, active compounds read low 1.01 | S. cerevisiae deletion strains, locus YLR039C, strain RIC1, active compounds read low 1.02 | S. cerevisiae deletion strains, locus YLR058C, strain SHM2, active compounds read low 1.01 | S. cerevisiae deletion strains, locus YLR102C, strain apc9, active compounds read low 0.997 | S. cerevisiae deletion strains, locus YLR113W, strain HOG1, active compounds read low 0.988 | S. cerevisiae deletion strains, locus YLR221C, strain rsa3, active compounds read low 1.01 | S. cerevisiae deletion strains, locus YLR258W, strain gsy2, active compounds read low 1.02 | S. cerevisiae deletion strains, locus YLR262C, strain YPT6 (second series), active compounds read low 1.08 | S. cerevisiae deletion strains, locus YLR262C, strain YPT6, active compounds read low 1.01 | S. cerevisiae deletion strains, locus YLR268W, strain sec22, active compounds read low 1.06 | S. cerevisiae deletion strains, locus YLR320W, strain mms22, active compounds read low 1.03 | S. cerevisiae deletion strains, locus YLR330W, strain CHS5, active compounds read low 1 | S. cerevisiae deletion strains, locus YLR342W, strain FKS1 (second series), active compounds read low 0.981 | S. cerevisiae deletion strains, locus YLR342W, strain FKS1, active compounds read low 1.02 | S. cerevisiae deletion strains, locus YLR357W, strain rsc2, active compounds read low 1 | S. cerevisiae deletion strains, locus YLR370C, strain arc18, active compounds read low 1.02 | S. cerevisiae deletion strains, locus YLR371W, strain rom2, active compounds read low 1.01 | S. cerevisiae deletion strains, locus YLR384C, strain iki3, active compounds read low 1.01 | S. cerevisiae deletion strains, locus YLR418C, strain cdc73, active compounds read low 0.985 | S. cerevisiae deletion strains, locus YML016C, strain PPZ1, active compounds read low 1 | S. cerevisiae deletion strains, locus YML032C, strain rad52, active compounds read low 1.03 | S. cerevisiae deletion strains, locus YML120C, strain ndi1, active compounds read low 0.986 | S. cerevisiae deletion strains, locus YML124C, strain tub3, active compounds read low 1 | S. cerevisiae deletion strains, locus YMR058W, strain fet3, active compounds read low 1.02 | S. cerevisiae deletion strains, locus YMR078C, strain ctf18, active compounds read low 0.998 | S. cerevisiae deletion strains, locus YMR125W, strain sto1, active compounds read low 1.02 | S. cerevisiae deletion strains, locus YMR129W, active compounds read low 1.02 | S. cerevisiae deletion strains, locus YMR205C, strain PFK2, active compounds read low 1.02 | S. cerevisiae deletion strains, locus YMR223W, strain ubp8, active compounds read low 0.971 | S. cerevisiae deletion strains, locus YMR231W, strain pep5, active compounds read low 1 | S. cerevisiae deletion strains, locus YMR263W, strain SAP30, active compounds read low 1.02 | S. cerevisiae deletion strains, locus YMR307W, strain GAS1, active compounds read low 0.975 | S. cerevisiae deletion strains, locus YNL067W, strain RPL9B, active compounds read low 1.02 | S. cerevisiae deletion strains, locus YNL071W, strain lat1, active compounds read low 1.01 | S. cerevisiae deletion strains, locus YNL128W, strain TEP1, active compounds read low 1 | S. cerevisiae deletion strains, locus YNL153C, strain GIM3, active compounds read low 1.04 | S. cerevisiae deletion strains, locus YNL183C, strain NPR1, active compounds read low 0.897 | S. cerevisiae deletion strains, locus YNL209W, strain ssb2, active compounds read low 1.01 | S. cerevisiae deletion strains, locus YNL233W, strain BNI4, active compounds read low 1.03 | S. cerevisiae deletion strains, locus YNL248C, strain rpa49, active compounds read low 1.01 | S. cerevisiae deletion strains, locus YNL250W, strain rad50, active compounds read low 0.997 | S. cerevisiae deletion strains, locus YNL271C, strain bni1, active compounds read low 1.01 | S. cerevisiae deletion strains, locus YNL298W, strain CLA4, active compounds read low 1.01 | S. cerevisiae deletion strains, locus YNL307C, strain MCK1, active compounds read low 0.969 | S. cerevisiae deletion strains, locus YNL322C, strain KRE1 (second series), active compounds read low 1.05 | S. cerevisiae deletion strains, locus YNL322C, strain KRE1, active compounds read low 1 | S. cerevisiae deletion strains, locus YNR049C, strain mso1, active compounds read low 1.02 | S. cerevisiae deletion strains, locus YNR052C, strain pop2, active compounds read low 1.01 | S. cerevisiae deletion strains, locus YOL006C, strain TOP1, active compounds read low 0.99 | S. cerevisiae deletion strains, locus YOL012C, strain htz1 1.01 | S. cerevisiae deletion strains, locus YOL147C, strain pex11, active compounds read low 1.01 | S. cerevisiae deletion strains, locus YOR001W, strain rrp6, active compounds read low 1.02 | S. cerevisiae deletion strains, locus YOR061W, strain CKA2, active compounds read low 1.01 | S. cerevisiae deletion strains, locus YOR069W, strain VPS5, active compounds read low 1.01 | S. cerevisiae deletion strains, locus YOR070C, strain gyp1, active compounds read low 1.02 | S. cerevisiae deletion strains, locus YOR080W, strain dia2, active compounds read low 1.04 | S. cerevisiae deletion strains, locus YOR083W, strain WHI5, active compounds read low 1.02 | S. cerevisiae deletion strains, locus YOR106W, strain vam3, active compounds read low 1.03 | S. cerevisiae deletion strains, locus YOR136W, strain idh2, active compounds read low 0.993 | S. cerevisiae deletion strains, locus YOR144C, strain elg1, active compounds read low 0.997 | S. cerevisiae deletion strains, locus YOR184W, strain ser1, active compounds read low 0.956 | S. cerevisiae deletion strains, locus YOR231W, strain MKK1, active compounds read low 0.981 | S. cerevisiae deletion strains, locus YOR265W, strain rbl2, active compounds read low 1.01 | S. cerevisiae deletion strains, locus YOR270C, strain vph1, active compounds read low 1.05 | S. cerevisiae deletion strains, locus YOR290C, strain snf2, active compounds read low 1.03 | S. cerevisiae deletion strains, locus YOR316C, strain cot1, active compounds read low 1 | S. cerevisiae deletion strains, locus YPL051W, strain arl3, active compounds read low 1.01 | S. cerevisiae deletion strains, locus YPL055C, strain LGE1, active compounds read low 0.989 | S. cerevisiae deletion strains, locus YPL078C, strain atp4, active compounds read low 1.02 | S. cerevisiae deletion strains, locus YPL106C, strain sse1, active compounds read low 1.07 | S. cerevisiae deletion strains, locus YPL240C, strain hsp82, active compounds read low 0.985 | S. cerevisiae deletion strains, locus YPL241C, strain CIN2, active compounds read low 1.01 | S. cerevisiae deletion strains, locus YPL256C, strain CLN2, active compounds read low 0.974 | S. cerevisiae deletion strains, locus YPR119W, strain clb2, active compounds read low 1 | S. cerevisiae deletion strains, locus YPR141C, strain kar3, active compounds read low 0.996 | S. cerevisiae deletion strains, locus YPR163C, strain tif3, active compounds read low 1.02 | S. cerevisiae deletion strains, locus YPR167C, strain met16, active compounds read low 0.997 | S. cerevisiae deletion strains, strain wtn01, active compounds read low 1.03 | S. cerevisiae strains, strain wild type, active compounds read low 0.998
